GLS inh: qHTS for Inhibitors of Glutaminase (GLS); Glutaminase kidney isoform, mitochondrial (Homo sapiens), O94925; GLS enzymatic activity, qHTS titration; Potency, µM (doses to about 45.5 µM), hits mostly inhibitors; 410,000 compounds, 0.21% hits; AID 624170, 2012
Target sequence (O94925 whole entry, looked up, canonical isoform): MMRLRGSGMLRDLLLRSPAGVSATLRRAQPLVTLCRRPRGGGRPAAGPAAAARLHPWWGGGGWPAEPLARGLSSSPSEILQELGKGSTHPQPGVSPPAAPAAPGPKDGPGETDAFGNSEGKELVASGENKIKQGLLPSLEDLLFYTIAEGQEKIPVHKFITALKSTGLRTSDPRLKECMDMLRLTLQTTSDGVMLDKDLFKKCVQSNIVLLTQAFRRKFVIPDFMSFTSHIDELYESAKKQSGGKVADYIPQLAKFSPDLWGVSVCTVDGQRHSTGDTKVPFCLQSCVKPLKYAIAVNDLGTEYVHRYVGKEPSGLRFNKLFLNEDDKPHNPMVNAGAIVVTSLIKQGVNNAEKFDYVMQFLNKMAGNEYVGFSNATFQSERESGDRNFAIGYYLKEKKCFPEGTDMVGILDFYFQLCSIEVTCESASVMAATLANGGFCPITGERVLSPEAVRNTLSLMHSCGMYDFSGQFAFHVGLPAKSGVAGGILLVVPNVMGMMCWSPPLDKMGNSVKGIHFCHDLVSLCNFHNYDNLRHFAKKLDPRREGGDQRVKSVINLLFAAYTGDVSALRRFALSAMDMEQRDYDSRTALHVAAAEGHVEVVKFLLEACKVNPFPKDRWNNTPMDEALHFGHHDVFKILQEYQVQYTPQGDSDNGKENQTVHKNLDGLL
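hKGA in 45 mM KH2PO4 pH 8.2, 0.02% Tween-20 with pin-transferred compounds; 1 mM L-glutamine (stock) plus glutamate oxidase/HRP/Amplex Red coupling added. Fluorescence read initially and after 30 min at RT.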
GCN5L2 inh: qHTS Assay for Inhibitors of GCN5L2 | Histone acetyltransferase KAT2A (Homo sapiens), Q92830 | GCN5L2 HAT assay, ThioGlo1 CoA-SH fluorescence | Potency, µM (doses to about 58.9 µM), actives largely listed as inhibitors | 390,000 compounds, 0.21% hits | AID 504327, 2011
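GCN5L2 (20nM final) in 50mM HEPES, 0.1mM EDTA pH 7.5, 0.01% Tween-20 was preincubated 15 min at room temperature with compound, then given ThioGlo1 (50uM), H3(1-25) peptide (75uM) and acetyl-CoA (70uM); CoA-thiol fluorescence (Ex340/Em540) was read at 0 and 20 min.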
VDR inh: Inhibitors of the vitamin D receptor (VDR): qHTS | VDR-SRC2-3 peptide fluorescence polarization, 2 h | Potency, µM, actives largely listed as inhibitors | Vitamin D3 receptor (Homo sapiens), P11473 | AID 504847, 2011 | 400,000 compounds, 0.93% hits
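After 23 nl compound addition and a short centrifugation, plates sat for 2 hours at ambient temperature; polarization of fluorescence then indicated loss of VDR binding to peptide SRC2-3.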
PLK1 PBD block: qHTS for Inhibitors of PLK1-PDB (polo-like kinase 1 - polo-box domain): Primary Screen; Serine/threonine-protein kinase PLK1 (Homo sapiens), P53350; Plk1 PBD binding of FITC phosphopeptide, fluorescence polarization; Potency, µM, actives largely listed as inhibitors; 360,000 compounds, 2.8% hits; also: series mostly up to about 57 µM; nearly all actives have a fitted effect of over 65% in size
PI4K2A block: qHTS for small molecular inhibitors of PI4K2A. Phosphatidylinositol 4-kinase type 2-alpha (Homo sapiens), Q9BTU6. purified PI4K2A, ADP-Glo luminescence, 1 h; active compounds read low. activity change, negative = inhibition, % at 76.9 µM. 420,000 compounds, 0.13% hits. AID 1346378, 2018; in the data active = activity change below about -50%; inconclusive = mostly about -30% to -49%
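ADP-Glo luminescence measured ADP generated by PI4K2A enzyme (4 ug/mL before mixing) with 1.2 mM PI substrate (pre-mix) and 300 microM ATP (pre-mix). Tris pH7.5 buffer with MgCl2, Triton X-100; 1 h reaction at ambient temperature.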
Numbers stand for hits; n = inactive; u = inconclusive; x = no result shown; ! = not active in a repeat. This is a sample that favours compounds with a hit; in the whole collection about 3.1% have one here. Unless noted, calls follow the shape of the dose curve; as a rule, active = well fitted curve in the direction sought with a large enough effect; inconclusive = small, poorly fitted or top-dose-only effect, or another doubt; inactive = no such curve, though single readings can be large; an effect the other way counts as inactive or inconclusive.

SMILES | GLS inh | GCN5L2 inh | VDR inh | PLK1 PBD block | PI4K2A block
O=C(CCc1ccccc1)N[C@H]1[C@@H](OC(=O)c2ccc([N+](=O)[O-])cc2)CCC[C@]12C(=O)N(Cc1ccccc1)c1ccccc12 | x | x | x | x | n
O=C(C=Cc1ccccn1)c1ccccc1 | n | x | 20µM | u | n
COC(=O)Cc1nnc(SCC(=O)Nc2ccccc2)c2ccccc12 | n | u | 79µM | n | n
CCCCOCCCNC(=O)C[C@H]1C[C@@]2(C(=O)OC)C(=C[C@H](C(C)(C)C)O[C@@H]2C)N(Cc2ccc(Cl)cc2Cl)C1=O | x | x | x | x | n
CCCCN(C(=O)NC(=O)C1=C(N2CCOCC2)/C(=C/c2ccccc2)CC1)S(C)(=O)=O | n | n | n | 34µM! | n
O=S(=O)(c1cccc(C(F)(F)F)c1)n1c(/C=C/c2ccccc2)nc2ccccc21 | n | n | n | x | -60.6
CCC(=O)N1CCc2cc(CNC(=O)c3ccc(OC)cc3)ccc21 | n | n | n | x | n
CCOc1cc(C(c2c(C)[nH][nH]c2=O)c2c(C)[nH][nH]c2=O)cc(Br)c1OC | u | n | n | u | n
O=C(c1ccc(-c2cccc(Cl)c2)o1)N1CCN(c2ccc([N+](=O)[O-])cc2)CC1 | n | n | u | 27µM | n
Cc1cccc(NC(=O)c2sc3nc(N4CCOCC4)c4c(c3c2N)CC(C)(C)OC4)c1 | n | n | n | x | n
CCCOc1ccc(N)cc1N | n | n | u | u | -58
CCOC(=O)c1nn(-c2ccc(C)cc2)c(=O)c2c(N)scc12 | n | n | 12.6µM | n | n
O=C(Nc1nc(Cc2ccccc2)c(-c2ccccc2)n1Cc1ccccc1)c1ccccc1 | x | x | x | x | n
Cc1ccc(-c2csc(NC(=O)CCCc3cccs3)n2)cc1 | n | n | n | 17µM | n
Cn1c(=O)[nH]c(=O)c2c1[nH]c(=S)n2Cc1ccc(Cl)cc1 | u | u | u | 12µM | n
Cc1ccc(OCCSc2nc3ccccc3n2CC(=O)N2CCCCC2)c(C)c1 | n | n | n | x | n
O=C(OC12CCCN(C1)/C(=C/c1ccccc1)C2)c1ccccc1 (centres undefined) | x | x | x | x | n
C[C@]12C[C@@](C)(C=C1/C=C/c1ccccc1)C(=O)C[C@H]2c1ccccc1 | x | x | n | x | x
COc1ccc(Cc2nnc(NC(=O)Nc3ccc(F)cc3)s2)cc1OC | n | n | u | 18.9µM | n
Cc1cccc(OC(=O)c2cc(-c3ccc4c(c3)OCCO4)on2)c1C | n | n | n | x | n
COc1c(O)cc2c(c1O)C1OC(CO)C(O)[C@H](O)[C@H]1OC2=O (some centres undefined) | x | n | n | x | x
CCn1c(C)c(CS(=O)(=O)c2ccccc2)[nH]c1=O | n | n | u | 3.4µM | n
O=C(Nc1c(-c2ccc3c(c2)OCO3)[nH][nH]c1=O)c1cccc(C(F)(F)F)c1 | n | x | x | n | u
COc1ccc(/C=N/n2cnc3c([nH]c4ccc(Br)cc43)c2=O)cc1CN1CCOCC1 | n | n | n | n | n
COc1ccccc1N=c1oc2cc(O)ccc2cc1C(N)=O | n | n | n | n | -52
SMILES | GLS inh | GCN5L2 inh | VDR inh | PLK1 PBD block | PI4K2A block
COc1cccc(Cn2cc(COC(=O)NCC(C)C)nn2)c1 | x | x | x | x | n
O=c1oc2cc(O)ccc2s1 | n | n | 28µM! | n | n
COc1ccc(C(=O)N/C(=C\c2cccc([N+](=O)[O-])c2)C(=O)Nc2cccc(C(=O)O)c2)cc1 | n | u | n | n | n
CC(=NNS(=O)(=O)c1ccc(C)cc1)c1ccccc1 | n | x | x | n | n
O=C(O)CCN1C(=O)C2C3CC(C2C1=O)C1C(c2ccccc2)c2sc(=O)[nH]c2SC31 (centres undefined) | n | n | n | n | n
COC(=O)c1ccc(Oc2cc(C)nc(SC)n2)cc1 | u | n | u | 12µM | n
O=C(CSc1ncccc1-c1nc2ccccc2[nH]1)NCc1ccco1 | u | n | u | 19µM | n
Cc1cccc(N2CCN(C(=O)C3CCN(Cc4nc(-c5ccc(Cl)cc5)oc4C)CC3)CC2)c1C | n | n | n | x | n
COC(=O)Cn1cc(C(=O)C2CC2)c2ccccc21 | n | n | n | n | n
CC(=O)n1c(-c2ccccc2)c(-c2ccccc2)n(C)c1=O | 32µM | x | n | n | n

Bioassay records: PubChem BioAssay, National Center for Advancing Translational Sciences (NCATS)
